Test results from PubChem BioAssay AID2528 (National Center for Advancing Translational Sciences (NCATS), 2010).
The whole screen tested about 350,000 compounds, of which about 700 (0.2%) were called active. The list comes from a sample in which actives are over-represented; it also holds similar structures and randomly drawn compounds. Values without a mark were called inactive. Calls come from the whole dose curve; as a rule, active = well fitted inhibition curve with a large enough effect; inconclusive = small, poorly fitted or top-dose-only effect; inactive = flat fitted curve, though single readings scatter.

Biological target: RecQ-like DNA helicase BLM (Homo sapiens) (UniProt P54132)
Test: qHTS Assay for Inhibitors of Bloom's syndrome helicase (BLM); note: nearly all actives have a fitted effect of over 35% in size;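 for activity change, negative = inhibition: plate controls were vehicle for no effect and no enzyme for full effect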
Settings: recombinant BLM DNA unwinding, fluorescence dequenching; series mostly up to 56.1 µM; activity change, negative = inhibition: at the top concentration
Potency is the fitted concentration of half-maximal effect.

Sequence of RecQ-like DNA helicase BLM (Homo sapiens) (P54132 whole entry, looked up): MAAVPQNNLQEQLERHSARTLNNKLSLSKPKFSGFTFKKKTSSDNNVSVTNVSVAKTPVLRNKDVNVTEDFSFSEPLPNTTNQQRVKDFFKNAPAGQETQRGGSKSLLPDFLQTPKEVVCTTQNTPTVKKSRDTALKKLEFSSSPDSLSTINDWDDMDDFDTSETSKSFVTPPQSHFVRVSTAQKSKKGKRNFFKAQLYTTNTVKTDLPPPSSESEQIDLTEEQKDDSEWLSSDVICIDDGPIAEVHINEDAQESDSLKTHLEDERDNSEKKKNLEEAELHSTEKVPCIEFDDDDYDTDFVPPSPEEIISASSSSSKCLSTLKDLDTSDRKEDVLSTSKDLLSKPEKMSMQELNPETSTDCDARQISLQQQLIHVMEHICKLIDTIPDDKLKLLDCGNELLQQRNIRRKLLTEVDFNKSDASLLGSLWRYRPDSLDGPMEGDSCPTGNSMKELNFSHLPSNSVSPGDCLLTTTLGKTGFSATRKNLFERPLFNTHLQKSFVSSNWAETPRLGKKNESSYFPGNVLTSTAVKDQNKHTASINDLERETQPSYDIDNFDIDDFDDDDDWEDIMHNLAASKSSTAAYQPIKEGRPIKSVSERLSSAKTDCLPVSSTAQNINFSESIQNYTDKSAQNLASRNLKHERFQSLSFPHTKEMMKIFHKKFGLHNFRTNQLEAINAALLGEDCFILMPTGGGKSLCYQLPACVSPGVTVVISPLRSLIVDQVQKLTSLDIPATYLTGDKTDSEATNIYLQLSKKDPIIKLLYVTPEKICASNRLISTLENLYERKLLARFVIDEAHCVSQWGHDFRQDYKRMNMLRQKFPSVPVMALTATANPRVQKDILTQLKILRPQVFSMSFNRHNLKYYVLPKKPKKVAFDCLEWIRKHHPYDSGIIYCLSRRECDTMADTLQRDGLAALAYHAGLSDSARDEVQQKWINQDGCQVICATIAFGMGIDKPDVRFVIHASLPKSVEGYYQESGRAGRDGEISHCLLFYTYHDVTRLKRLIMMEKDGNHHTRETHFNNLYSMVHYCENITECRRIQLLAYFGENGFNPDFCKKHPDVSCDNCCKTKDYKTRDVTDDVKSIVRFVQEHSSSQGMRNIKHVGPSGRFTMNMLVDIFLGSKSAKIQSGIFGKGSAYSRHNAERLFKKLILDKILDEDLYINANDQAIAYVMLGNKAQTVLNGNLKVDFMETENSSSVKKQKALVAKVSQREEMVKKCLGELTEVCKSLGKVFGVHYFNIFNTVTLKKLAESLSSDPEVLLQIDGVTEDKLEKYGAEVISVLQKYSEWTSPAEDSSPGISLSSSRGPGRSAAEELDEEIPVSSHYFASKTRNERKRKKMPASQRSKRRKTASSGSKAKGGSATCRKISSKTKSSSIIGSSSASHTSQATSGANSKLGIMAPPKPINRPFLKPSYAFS

Row | Structure (SMILES) | activity change, negative = inhibition | Potency
1 | CS(=O)(=O)c1ccc2nc(NC(=O)c3ccc(Cl)nc3)sc2c1 |  | 17.8 µM (active)
2 | Cc1ccc(NC(=O)CSc2nc(CSc3ccc(C)cc3)cc(=O)[nH]2)cc1 | -5.28% | 
3 | CCOC(=O)c1c(C)[nH]c(C(=O)NCc2ccccc2OC)c1C | 2.72% | 
4 | COc1ccc(NC(=O)CSc2nc(NS(=O)(=O)c3ccc(C)cc3)cc(=O)[nH]2)cc1 |  | 22.4 µM (active)
5 | Cc1noc(C)c1-c1ccc2ncnc(NCc3ccc4[nH]ccc4c3)c2c1 | 2.82% | 
6 | COC(=O)C(C(=O)OC)[C@@H](NC=O)c1ccccc1 | -1.06% | 
7 | CC(=O)OCC(=O)C1CCC2C3CCC4=CC(=O)CC[C@@]4(C)C3CC[C@]12C (some centres not stated) | -10.3% | 
8 | CC(C)C1=CC2=CC[C@H]3[C@](C)(C(=O)O)CCC[C@]3(C)C2CC1 (some centres not stated) | 4.37% | 
9 | O=C(O)c1ccc(/C=C2/SC(=S)N(c3cccc(C(F)(F)F)c3)C2=O)cc1 |  | inactive
10 | O=C(NCCSc1ccccc1)c1ccco1 | -7.71% | 
11 | COc1ccccc1CNc1ncnc2ccc(-c3c(C)noc3C)cc12 | 1.02% | 
12 | CCOC(=O)c1ccc(-c2ccc(/C=C(\C#N)C(=O)Nc3ccc(OCC)cc3)o2)cc1 | -5.55% | 
13 | COc1ccc2c3c1OC1CC(O)C=C[C@@]31CCN(C)C2 (some centres not stated) | -12.8% | 
14 | N#Cc1c(C(F)(F)F)cc(-c2cccs2)nc1N1CCCCC1 | -2.96% | 
15 | COc1ccc(N2CCN(C(=O)CSCc3nc(-c4ccccc4Cl)oc3C)CC2)cc1 | -3.38% | 
16 | COCCn1c(=O)c(CCc2ccccc2)nc2cnc(N3CCNCC3)nc21 | 2.72% | 
17 | COc1ccc(-c2nc3c(c(SCC(=O)Nc4ccc(C(=O)O)cc4)n2)Cc2ccccc2O3)cc1 |  | 7.08 µM (active)
18 | CCCC[C@H]1C(=O)N(c2ccccc2)N(c2ccc(O)cc2)C1=O | 2.14% [at 21.4 µM] | 
19 | Cc1cccc(C)c1NC(=O)NC1=CCCN1C | -6.49% | 
20 | CCOC(=O)c1c(N)n(-c2cccc(C)c2C)c2nc3ccccc3nc12 | -6.93% | 
21 | COc1ccc(-c2nc(-c3ccccc3)oc2Nc2ccc3ccccc3c2)cc1 | 3.96% | 

Row | Structure (SMILES) | activity change, negative = inhibition | Potency
22 | COc1ccccc1CNc1ccnc(-c2c(C)noc2C)n1 | -3.97% | 
23 | Cc1ccc(CCNC(=O)C2CCN(c3nnc(-n4cccc4CNc4ccc(C)cc4)s3)CC2)cc1 | -9.92% | 
24 | C=C1O[C@@](CO)(n2cnc3c(N)ncnc32)[C@H](O)[C@@H]1O | 0.613% | 
25 | O=C1CN(Cc2ccccc2)S(=O)(=O)c2ccccc21 | -3.21% | 
26 | COc1ccc(S(=O)(=O)c2c(Nc3cccc(Cl)c3)sc(C(=O)c3ccccc3)c2N)cc1 | -4.89% | 
27 | COc1cccc(S(=O)(=O)NCc2ccc(C(=O)NCc3ccccn3)cc2)c1 | 0.376% | 
28 | COc1cccc(-c2cc(=O)c3cc(NC(=O)c4ccc(C)cc4)ccc3[nH]2)c1 | 1.5% [at 75.6 µM] | 
29 | CC1(C)OC2CO[C@]3(COS(N)(=O)=O)OC(C)(C)OC3C2O1 (some centres not stated) | -7.65% | 
30 | CN1C(=O)CN2CCc3ccccc3C2c2cc(Cl)ccc21 (configuration not stated) | 3.82% | 
31 | c1ccc2c(Nc3ccncc3)nc(-c3ccc4c(c3)OCO4)nc2c1 | -15.1% | 
32 | CC(C)(C)c1ccc(OC2C=CC(C#Cc3ccccc3)OC2CO)cc1 (configuration not stated) | -1.55% [at 12.4 µM] | 
33 | FC(F)(F)c1ccccc1-c1nc(-n2ccnc2)c2ccccc2n1 | -3.83% | 
34 | CCc1ccc(NC(=O)c2cnc3c(-c4ccccc4)c(C)nn3c2C)cc1 | -1.21% | 
35 | O=C(c1cc2ccccc2s1)N1CCN(c2ccccn2)CC1 | -3.96% | 
36 | O=C(N/N=C/C=C/c1ccco1)c1cccs1 |  | 22.4 µM (active)
37 | Cc1c(CC(=O)N2CCN(C(=O)C3COc4ccccc4O3)CC2)c(=O)oc2c(O)c(O)ccc12 (configuration not stated) |  | 8.91 µM (active)
38 | Cc1c(S(=O)(=O)O)oc2c1C(=O)C(=O)c1c-2ccc2c1CCCC2(C)C |  | 31.6 µM (active)
39 | Cc1ccc2c(=O)c(C(=O)c3cccc(Cl)c3)cn(CC(=O)NCc3ccccc3)c2n1 | 1.52% | 
40 | O=C(NCc1ccccc1)c1cc(-c2cccc(Cl)c2)on1 | -4.2% | 
41 | Cc1ccc(N=C2NC(=O)/C(=C/C=C/c3ccco3)S2)cc1C |  | 11.2 µM (active)
42 | CC(C)C[C@@H](CC(=O)N[C@@H](CCC(=O)O)CC(=O)O)NC(=O)[C@@H]1CCCC[C@H]1NC(=O)C[C@@H](NC(=O)C[C@H](Cc1c[nH]c2ccccc12)NC(=O)[C@@H]1CCCC[C@H]1N)C(C)C | 0.14% | 

Row | Structure (SMILES) | activity change, negative = inhibition | Potency
43 | C[C@H]1Cc2c(-c3ccccc3)nc3c(c2CO1)CN(S(=O)(=O)c1ccc(Cl)c2nonc12)CC3 | -0.0157% [at 12.4 µM] | 
44 | O=C(NCc1ccccn1)c1ccc2nc(-c3ccco3)c(-c3ccco3)nc2c1 |  | 8.91 µM (active)
45 | CCOC(=O)C1CCCN(C(=O)c2ccc3c(c2)sc2nc(-c4ccc(CC)cc4)cn23)C1 (configuration not stated) | -2.58% | 
46 | O=C(N/N=C/c1ccco1)c1csc2c1CCCC2 | -12.9% | 
47 | O=C(c1cc2c(s1)CCC2)N1CCN(c2ccccc2)CC1 |  | 12.6 µM (active)
48 | Cn1c2ccccc2c(=O)c2c(=O)n(Cc3ccco3)c(COc3ccccc3)nc21 |  | 8.91 µM (active)
49 | CN=C1S/C(=C\c2ccc(Sc3ccc(Cl)cc3)o2)C(=O)N1C | 1.6% | 
50 | CN(C)c1cccc(C(=O)Nc2nc3ccc(S(=O)(=O)NC(C)(C)C)cc3s2)c1 | -6.17% | 
51 | N#Cc1ccccc1-c1ccc2ncnc(NCc3cccnc3)c2c1 | -6.8% | 
52 | C=CCC(C)(O)c1ccco1 (configuration not stated) | 1.35% | 
53 | CCOC(=O)C1=NO[C@@]2(C=C(Br)C(=O)[C@H]3O[C@H]32)C1 | 4.08% | 
54 | Cc1ccc(-c2nnc(SCC(=O)NCc3ccccc3)nc2-c2ccc(C)cc2)cc1 | -9.64% | 
55 | O=c1c(-c2cc(F)cc(F)c2)nc2cnc(Oc3ccccc3)nc2n1C[C@H]1CCCO1 | -7.56% | 
56 | NS(=O)(=O)c1ccc2nc(NC(=O)COc3ccccc3)sc2c1 | -2.46% | 
57 | Cc1ccc(OCCCC(=O)Nc2ccc(S(=O)(=O)Nc3cc(C)nc(C)n3)cc2)cc1 | -3.4% | 
58 | CC/C=C\C/C=C\C/C=C\C/C=C\C/C=C\C/C=C\CCC(=O)NC(C)C(=O)O (configuration not stated) | 3.92% | 
59 | Cc1ccc(/C=C(\C#N)C(=O)Nc2cccc3ncccc23)o1 |  | 7.94 µM (active)
60 | CCCn1c(C)nc2c(NCCCCN(CC)CC)nc(C)nc21 | -7.03% | 
61 | O=P(O)(O)OC[C@H](O)CO | -13.5% | 
62 | COc1cc(OC)c(NC(=O)c2nc(-c3ccncc3)no2)cc1Cl | 1.3% | 
